This note sets out measurements from PubChem BioAssay AID651871 (Sanford-Burnham Center for Chemical Genomics, 2012).

The test system of this test is HL-1. In words: cardiomyocyte survival under oxidative or metabolic stress – cell-based, panel, H9c2 and HL-1, ATP luminescence, set 2, SAR follow-up (AID 651871).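 Note: cells exposed to stressor for 2 h before ATP readout; reference of the scale not given here.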 The following applies: H9c2/HL-1 cardiomyocytes, 2-deoxyglucose stress, with 2-deoxyglucose, run 5, at 19.8 µM (top of the series).

In turn, `COc1ccc2c(c1OC)C(=O)N1c3ccccc3C(=O)N(Cc3cccc(Cl)c3Cl)C21` (stereo unspecified) came in with an activity (protection/inhibition) of 51.6%.
